# According to article PMC11006913:
# Key:
# Experiment in all cases: PBM; 200 nM protein, PBS
# Conditions in all cases: dsDNA, one strand shown
# HOXB9 [1] = target: HOXB9 (Homo sapiens, UniProt P17482 171-250, T197M)
# HOXB6 = HOXB6 (Homo sapiens, UniProt P17509 132-218, K202E)
# ALX3 [2] = target: ALX3 (Homo sapiens, UniProt O95076 139-225, N203Q)
# PAX4 = target: T1, PAX4 (Homo sapiens, UniProt O43316 9-242, F177V)
# T1 sequence: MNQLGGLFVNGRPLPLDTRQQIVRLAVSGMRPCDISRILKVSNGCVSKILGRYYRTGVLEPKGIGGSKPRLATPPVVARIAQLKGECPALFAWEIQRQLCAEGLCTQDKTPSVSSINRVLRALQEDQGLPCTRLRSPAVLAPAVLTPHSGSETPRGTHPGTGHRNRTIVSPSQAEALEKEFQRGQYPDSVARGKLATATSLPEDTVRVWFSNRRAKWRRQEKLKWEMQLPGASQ
# ALX3 [3] = target: ALX3 (Homo sapiens, UniProt O95076 139-225)
# ALX3 [4] = target: ALX3 (Homo sapiens, UniProt O95076 139-225, L168Q)
# ALX3 [5] = target: ALX3 (Homo sapiens, UniProt O95076 139-225, L168V)
# ALX3 [6] = target: ALX3 (Homo sapiens, UniProt O95076 139-225, N203S)
# HOXB9 [7] = target: HOXB9 (Homo sapiens, UniProt P17482 171-250)
# HOXB9 [8] = target: HOXB9 (Homo sapiens, UniProt P17482 171-250, R186Q)
# HOXD13 [9] = target: HOXD13 (Homo sapiens, UniProt P35453 263-343, T313R)
# HOXD13 [10] = target: HOXD13 (Homo sapiens, UniProt P35453 263-343)
# HOXD13 [11] = target: HOXD13 (Homo sapiens, UniProt P35453 263-343, T313A)
# NKX3-2 [12] = target: NKX3-2 (Homo sapiens, UniProt P78367 192-278, P234S)
# NKX3-2 [13] = target: NKX3-2 (Homo sapiens, UniProt P78367 192-278)
# ALX1 [14] = target: ALX1 (Homo sapiens, UniProt Q15699 118-204, L144V)
# ALX1 [15] = target: ALX1 (Homo sapiens, UniProt Q15699 118-204, L144R)
# ALX1 [16] = target: ALX1 (Homo sapiens, UniProt Q15699 118-204)
# MSX2 [17] = target: MSX2 (Homo sapiens, UniProt P35548 130-214, R199I)
# MSX2 [18] = target: MSX2 (Homo sapiens, UniProt P35548 130-214)
# MSX2 [19] = target: MSX2 (Homo sapiens, UniProt P35548 130-214, F161Y)
# HOXA2 [20] = target: HOXA2 (Homo sapiens, UniProt O43364 129-215, R185T)
# HOXA2 [21] = target: HOXA2 (Homo sapiens, UniProt O43364 129-215, R185K)
# HOXA2 [22] = target: HOXA2 (Homo sapiens, UniProt O43364 129-215, Y150S)
# HOXA2 [23] = target: HOXA2 (Homo sapiens, UniProt O43364 129-215)
# Sequence of HOXA2 (Homo sapiens, UniProt O43364 129-215) (O43364 129-215): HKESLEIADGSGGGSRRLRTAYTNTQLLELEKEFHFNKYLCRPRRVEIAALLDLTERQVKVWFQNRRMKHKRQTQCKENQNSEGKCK
# Sequence of HOXB9 (Homo sapiens, UniProt P17482 171-250, T197M) (P17482 171-250 T197M): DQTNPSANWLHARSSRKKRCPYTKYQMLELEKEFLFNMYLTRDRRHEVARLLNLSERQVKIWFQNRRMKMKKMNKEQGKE
# Sequence of HOXB9 (Homo sapiens, UniProt P17482 171-250, R186Q) (P17482 171-250 R186Q): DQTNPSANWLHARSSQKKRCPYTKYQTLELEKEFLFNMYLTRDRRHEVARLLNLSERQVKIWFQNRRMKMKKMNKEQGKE
# Sequence of HOXB9 (Homo sapiens, UniProt P17482 171-250) (P17482 171-250): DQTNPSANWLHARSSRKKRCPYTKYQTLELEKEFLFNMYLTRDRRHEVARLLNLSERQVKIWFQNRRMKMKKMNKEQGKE
# Sequence of MSX2 (Homo sapiens, UniProt P35548 130-214, F161Y) (P35548 130-214 F161Y): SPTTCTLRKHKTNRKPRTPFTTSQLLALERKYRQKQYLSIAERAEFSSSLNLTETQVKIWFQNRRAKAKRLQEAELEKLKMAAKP
# Sequence of HOXD13 (Homo sapiens, UniProt P35453 263-343, T313R) (P35453 263-343 T313R): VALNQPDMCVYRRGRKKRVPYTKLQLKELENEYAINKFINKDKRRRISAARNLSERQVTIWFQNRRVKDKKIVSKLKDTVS
# Sequence of ALX1 (Homo sapiens, UniProt Q15699 118-204) (Q15699 118-204): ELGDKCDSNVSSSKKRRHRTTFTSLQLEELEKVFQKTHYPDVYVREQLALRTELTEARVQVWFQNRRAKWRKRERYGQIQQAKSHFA
# Sequence of ALX1 (Homo sapiens, UniProt Q15699 118-204, L144V) (Q15699 118-204 L144V): as the sequence (Q15699 118-204) above, with L27V counted along it
# Sequence of MSX2 (Homo sapiens, UniProt P35548 130-214) (P35548 130-214): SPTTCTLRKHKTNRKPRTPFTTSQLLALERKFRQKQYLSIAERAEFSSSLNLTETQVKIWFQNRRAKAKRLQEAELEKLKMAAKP
# Sequence of ALX1 (Homo sapiens, UniProt Q15699 118-204, L144R) (Q15699 118-204 L144R): as the sequence (Q15699 118-204) above, with L27R counted along it
# Sequence of MSX2 (Homo sapiens, UniProt P35548 130-214, R199I) (P35548 130-214 R199I): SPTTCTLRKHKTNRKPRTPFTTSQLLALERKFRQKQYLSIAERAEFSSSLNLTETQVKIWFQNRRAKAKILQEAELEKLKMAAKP
# Sequence of ALX3 (Homo sapiens, UniProt O95076 139-225, N203S) (O95076 139-225 N203S): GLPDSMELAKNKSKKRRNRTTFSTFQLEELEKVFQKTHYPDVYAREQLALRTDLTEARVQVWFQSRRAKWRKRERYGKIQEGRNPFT
# Sequence of ALX3 (Homo sapiens, UniProt O95076 139-225, N203Q) (O95076 139-225 N203Q): as the sequence (O95076 139-225 N203S) above, with S65Q counted along it
# Sequence of HOXA2 (Homo sapiens, UniProt O43364 129-215, Y150S) (O43364 129-215 Y150S): as the sequence (O43364 129-215) above, with Y22S counted along it
# Sequence of HOXD13 (Homo sapiens, UniProt P35453 263-343) (P35453 263-343): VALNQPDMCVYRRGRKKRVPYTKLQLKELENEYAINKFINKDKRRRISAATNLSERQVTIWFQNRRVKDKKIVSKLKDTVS
# Sequence of NKX3-2 (Homo sapiens, UniProt P78367 192-278) (P78367 192-278): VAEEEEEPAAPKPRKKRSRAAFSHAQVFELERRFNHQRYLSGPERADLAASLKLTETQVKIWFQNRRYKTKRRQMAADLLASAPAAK
# Sequence of HOXD13 (Homo sapiens, UniProt P35453 263-343, T313A) (P35453 263-343 T313A): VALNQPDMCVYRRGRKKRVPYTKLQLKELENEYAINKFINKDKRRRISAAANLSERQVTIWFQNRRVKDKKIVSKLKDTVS
# Sequence of HOXB6 (P17509 132-218 K202E): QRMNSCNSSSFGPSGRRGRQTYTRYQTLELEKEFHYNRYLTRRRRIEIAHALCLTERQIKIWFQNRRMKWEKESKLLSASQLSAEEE
# Sequence of ALX3 (Homo sapiens, UniProt O95076 139-225, L168Q) (O95076 139-225 L168Q): as the sequence (O95076 139-225 N203S) above, with L30Q, S65N counted along it
# Sequence of NKX3-2 (Homo sapiens, UniProt P78367 192-278, P234S) (P78367 192-278 P234S): as the sequence (P78367 192-278) above, with P43S counted along it
# Sequence of ALX3 (Homo sapiens, UniProt O95076 139-225, L168V) (O95076 139-225 L168V): as the sequence (O95076 139-225 N203S) above, with L30V, S65N counted along it
# Sequence of HOXA2 (Homo sapiens, UniProt O43364 129-215, R185K) (O43364 129-215 R185K): as the sequence (O43364 129-215) above, with R57K counted along it
# Sequence of ALX3 (Homo sapiens, UniProt O95076 139-225) (O95076 139-225): as the sequence (O95076 139-225 N203S) above, with S65N counted along it
# Sequence of HOXA2 (Homo sapiens, UniProt O43364 129-215, R185T) (O43364 129-215 R185T): as the sequence (O43364 129-215) above, with R57T counted along it
sequence,measurement,setting,value
AATATAAT,binding signal,HOXB9 [1],"9.96 upbm affinity estimate (log intensity, higher = more binding, comparable within an allelic series)"
same,binding signal,HOXB6,"10 upbm affinity estimate (log intensity, higher = more binding, comparable within an allelic series)"
same,binding signal,ALX3 [2],"8.52 upbm affinity estimate (log intensity, higher = more binding, comparable within an allelic series)"
same,binding signal,PAX4,"10.7 upbm affinity estimate (log intensity, higher = more binding, comparable within an allelic series)"
same,binding signal,ALX3 [3],"11.4 upbm affinity estimate (log intensity, higher = more binding, comparable within an allelic series)"
same,binding signal,ALX3 [4],"9.35 upbm affinity estimate (log intensity, higher = more binding, comparable within an allelic series)"
same,binding signal,ALX3 [5],"9.24 upbm affinity estimate (log intensity, higher = more binding, comparable within an allelic series)"
same,binding signal,ALX3 [6],"8.65 upbm affinity estimate (log intensity, higher = more binding, comparable within an allelic series)"
CGTGGCTC,binding signal,HOXB9 [1],"8.5 upbm affinity estimate (log intensity, higher = more binding, comparable within an allelic series)"
same,binding signal,HOXB9 [7],"8.18 upbm affinity estimate (log intensity, higher = more binding, comparable within an allelic series)"
same,binding signal,HOXB9 [8],"8.26 upbm affinity estimate (log intensity, higher = more binding, comparable within an allelic series)"
CCACGTCG,binding signal,HOXB9 [1],"8.7 upbm affinity estimate (log intensity, higher = more binding, comparable within an allelic series)"
same,binding signal,HOXB9 [7],"8.53 upbm affinity estimate (log intensity, higher = more binding, comparable within an allelic series)"
same,binding signal,HOXB9 [8],"8.57 upbm affinity estimate (log intensity, higher = more binding, comparable within an allelic series)"
TATAAATA,binding signal,HOXB9 [1],"9.81 upbm affinity estimate (log intensity, higher = more binding, comparable within an allelic series)"
same,binding signal,HOXB9 [7],"11.2 upbm affinity estimate (log intensity, higher = more binding, comparable within an allelic series)"
same,binding signal,HOXD13 [9],"10.8 upbm affinity estimate (log intensity, higher = more binding, comparable within an allelic series)"
same,binding signal,HOXB9 [8],"10.8 upbm affinity estimate (log intensity, higher = more binding, comparable within an allelic series)"
AGCCCCGG,binding signal,HOXB9 [1],"8.65 upbm affinity estimate (log intensity, higher = more binding, comparable within an allelic series)"
same,binding signal,HOXB9 [7],"8.31 upbm affinity estimate (log intensity, higher = more binding, comparable within an allelic series)"
same,binding signal,HOXD13 [9],"9.53 upbm affinity estimate (log intensity, higher = more binding, comparable within an allelic series)"
same,binding signal,HOXD13 [10],"9.4 upbm affinity estimate (log intensity, higher = more binding, comparable within an allelic series)"
same,binding signal,HOXD13 [11],"9.76 upbm affinity estimate (log intensity, higher = more binding, comparable within an allelic series)"
same,binding signal,HOXB9 [8],"8.53 upbm affinity estimate (log intensity, higher = more binding, comparable within an allelic series)"
same,binding signal,NKX3-2 [12],"10.6 upbm affinity estimate (log intensity, higher = more binding, comparable within an allelic series)"
same,binding signal,NKX3-2 [13],"10.6 upbm affinity estimate (log intensity, higher = more binding, comparable within an allelic series)"
CTCGACCA,binding signal,HOXB9 [1],"8.44 upbm affinity estimate (log intensity, higher = more binding, comparable within an allelic series)"
same,binding signal,HOXB9 [7],"8.28 upbm affinity estimate (log intensity, higher = more binding, comparable within an allelic series)"
same,binding signal,ALX1 [14],"6.22 upbm affinity estimate (log intensity, higher = more binding, comparable within an allelic series)"
same,binding signal,ALX1 [15],"6.21 upbm affinity estimate (log intensity, higher = more binding, comparable within an allelic series)"
same,binding signal,HOXB9 [8],"8.38 upbm affinity estimate (log intensity, higher = more binding, comparable within an allelic series)"
same,binding signal,ALX1 [16],"6.22 upbm affinity estimate (log intensity, higher = more binding, comparable within an allelic series)"
CCGTGAGG,binding signal,HOXB9 [1],"8.4 upbm affinity estimate (log intensity, higher = more binding, comparable within an allelic series)"
same,binding signal,HOXB9 [7],"8.23 upbm affinity estimate (log intensity, higher = more binding, comparable within an allelic series)"
same,binding signal,MSX2 [17],"9.41 upbm affinity estimate (log intensity, higher = more binding, comparable within an allelic series)"
same,binding signal,MSX2 [18],"9.11 upbm affinity estimate (log intensity, higher = more binding, comparable within an allelic series)"
same,binding signal,HOXB9 [8],"8.2 upbm affinity estimate (log intensity, higher = more binding, comparable within an allelic series)"
same,binding signal,MSX2 [19],"9.23 upbm affinity estimate (log intensity, higher = more binding, comparable within an allelic series)"
CCTAGCCG,binding signal,HOXB9 [1],"8.53 upbm affinity estimate (log intensity, higher = more binding, comparable within an allelic series)"
same,binding signal,HOXB9 [7],"8.64 upbm affinity estimate (log intensity, higher = more binding, comparable within an allelic series)"
same,binding signal,ALX1 [14],"6.49 upbm affinity estimate (log intensity, higher = more binding, comparable within an allelic series)"
same,binding signal,ALX1 [15],"6.54 upbm affinity estimate (log intensity, higher = more binding, comparable within an allelic series)"
same,binding signal,HOXB9 [8],"8.65 upbm affinity estimate (log intensity, higher = more binding, comparable within an allelic series)"
same,binding signal,ALX1 [16],"6.41 upbm affinity estimate (log intensity, higher = more binding, comparable within an allelic series)"
AGGAACCC,binding signal,HOXB9 [1],"8.41 upbm affinity estimate (log intensity, higher = more binding, comparable within an allelic series)"
same,binding signal,HOXB9 [7],"8.22 upbm affinity estimate (log intensity, higher = more binding, comparable within an allelic series)"
same,binding signal,HOXB9 [8],"8.24 upbm affinity estimate (log intensity, higher = more binding, comparable within an allelic series)"
CTCAGGCC,binding signal,HOXB9 [1],"8.41 upbm affinity estimate (log intensity, higher = more binding, comparable within an allelic series)"
same,binding signal,HOXA2 [20],"7.06 upbm affinity estimate (log intensity, higher = more binding, comparable within an allelic series)"
same,binding signal,HOXB9 [7],"8.36 upbm affinity estimate (log intensity, higher = more binding, comparable within an allelic series)"
same,binding signal,HOXA2 [21],"10.3 upbm affinity estimate (log intensity, higher = more binding, comparable within an allelic series)"
same,binding signal,HOXB9 [8],"8.4 upbm affinity estimate (log intensity, higher = more binding, comparable within an allelic series)"
same,binding signal,HOXA2 [22],"10.4 upbm affinity estimate (log intensity, higher = more binding, comparable within an allelic series)"
same,binding signal,HOXA2 [23],"7.06 upbm affinity estimate (log intensity, higher = more binding, comparable within an allelic series)"
ACCGGGGA,binding signal,HOXB9 [1],"8.44 upbm affinity estimate (log intensity, higher = more binding, comparable within an allelic series)"
same,binding signal,HOXB9 [7],"8.19 upbm affinity estimate (log intensity, higher = more binding, comparable within an allelic series)"
same,binding signal,MSX2 [17],"9.45 upbm affinity estimate (log intensity, higher = more binding, comparable within an allelic series)"
same,binding signal,MSX2 [18],"9.39 upbm affinity estimate (log intensity, higher = more binding, comparable within an allelic series)"
same,binding signal,HOXB9 [8],"8.23 upbm affinity estimate (log intensity, higher = more binding, comparable within an allelic series)"
same,binding signal,MSX2 [19],"9.41 upbm affinity estimate (log intensity, higher = more binding, comparable within an allelic series)"
